Experimental findings from PubChem BioAssay (Tox21) are described below.

Inconclusive results are not listed. A call without a number means that no potency is given here. The source made the active and inactive calls. The call rests on the fitted dose curve; in most records, active means well fitted inhibition curve with a large enough effect in the repeat runs; inconclusive means weak or mixed curves; inactive means flat fitted curve, though single readings scatter.
Potency means the concentration at half of the fitted maximal effect.

Sequence of Voltage-gated inwardly rectifying potassium channel KCNH2 (Homo sapiens) (Q12809 whole entry, looked up): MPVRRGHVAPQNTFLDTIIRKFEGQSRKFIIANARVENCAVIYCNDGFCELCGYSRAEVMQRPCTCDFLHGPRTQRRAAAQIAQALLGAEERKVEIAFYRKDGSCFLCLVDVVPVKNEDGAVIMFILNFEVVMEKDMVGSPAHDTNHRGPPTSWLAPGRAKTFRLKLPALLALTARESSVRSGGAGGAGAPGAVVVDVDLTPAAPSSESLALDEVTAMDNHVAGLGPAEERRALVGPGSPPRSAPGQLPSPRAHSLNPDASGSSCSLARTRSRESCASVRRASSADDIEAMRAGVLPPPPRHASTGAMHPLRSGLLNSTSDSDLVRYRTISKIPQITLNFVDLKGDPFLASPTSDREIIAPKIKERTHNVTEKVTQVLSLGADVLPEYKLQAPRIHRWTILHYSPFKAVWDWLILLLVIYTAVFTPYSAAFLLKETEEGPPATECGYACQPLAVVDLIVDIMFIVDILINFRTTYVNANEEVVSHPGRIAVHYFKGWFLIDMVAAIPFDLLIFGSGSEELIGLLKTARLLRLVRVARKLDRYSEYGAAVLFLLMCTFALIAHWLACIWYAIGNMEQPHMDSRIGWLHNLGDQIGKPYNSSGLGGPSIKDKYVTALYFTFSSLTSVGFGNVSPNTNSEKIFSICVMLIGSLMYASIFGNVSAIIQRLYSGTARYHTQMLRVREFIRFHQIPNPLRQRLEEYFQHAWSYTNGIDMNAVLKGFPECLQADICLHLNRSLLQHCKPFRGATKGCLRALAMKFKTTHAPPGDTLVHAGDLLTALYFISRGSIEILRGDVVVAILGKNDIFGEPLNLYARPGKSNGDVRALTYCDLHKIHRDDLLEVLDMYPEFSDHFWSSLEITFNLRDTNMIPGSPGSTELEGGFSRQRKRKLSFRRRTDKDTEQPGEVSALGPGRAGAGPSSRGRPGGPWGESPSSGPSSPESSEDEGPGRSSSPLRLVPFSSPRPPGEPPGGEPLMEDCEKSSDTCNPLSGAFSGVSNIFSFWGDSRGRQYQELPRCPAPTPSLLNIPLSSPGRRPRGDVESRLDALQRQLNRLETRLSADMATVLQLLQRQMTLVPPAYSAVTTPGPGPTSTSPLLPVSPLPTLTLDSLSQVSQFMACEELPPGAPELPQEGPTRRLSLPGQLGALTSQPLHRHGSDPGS

This assay addresses Voltage-gated inwardly rectifying potassium channel KCNH2 (Homo sapiens) (UniProt Q12809). Kind of assay: Human Ether-a-go-go-Related Gene (hERG) channel small molecule antagonists: fluorescence cell-based qHTS assay (AID 1671200). Further: nearly all actives have a fitted effect of over 50% in size. The following applies: hERG-U2OS cells, FluxOR thallium flux fluorescence; series mostly up to 76.8 µM. From the text:
National Center for Advancing Translational Sciences [NCATS]
U.S. Environmental Protection Agency [EPA]
National Institutes of Environmental Health Sciences [NIEHS]
National Toxicology Program [NTP]
U.S. Food and Drug Administration [FDA]
Mutations in the hERG channel cause Long QT (LQT) syndrome. LQT syndrome is a cardiac disorder which can cause ventricle arrhythmia and sudden death. Additionally, compounds which block the hERG channel can cause acquired LQT syndrome. Several FDA approved drugs have been removed from the market due to their hERG blocking activity. A cell-based hERG channel inhibition assay can be used to screen chemical compounds that inhibit hERG channel. This assay measures hERG channel activity using thallium ions as surrogate ions to measure potassium into the cells.
Tox21 Assay Protocol Summary:
hERG-U2OS cells were resuspended in culture medium and dispensed into 1536-well, black wall/clear-bottom plates at 1000cells/well/3uL using a Multidrop Combi dispenser (Thermo Fisher, Waltham, MA). After plates were incubated at 37 C overnight, 3 uL of Loading Buffer provided by FluxOR II Potassium Ion Channel Assay kit (Thermo, Carlsbad, CA) was added to each well. The assay plates were then incubated at room temperature in the dark for 1h. […] After the assay plates were incubated at room temperature for 10 min, 1 uL of Stimulus Buffer provided by FluxOR II Potassium Ion Channel Assay kit was added into each well and fluorescence intensity (480nm excitation/540nm emission) was continuously measured for 2 min at 1 second intervals using a Functional Drug Screening System (FDSS) 7000EX kinetic plate reader (Hamamatsu, Japan).
(In general: The hERG channel carries a current that helps repolarise heart muscle cells.)
For the molecule `CC[C@H](NC(C)C)[C@H](O)c1ccc(O)c2[nH]c(=O)ccc12`, the Potency result is “inactive”.
For `CCCCOC(=O)C(C)Oc1ccc(Oc2ccc(C(F)(F)F)cn2)cc1` (stereo not given), the Potency is 24.5 µM (active).
For `CC(C)=CCC[C@H](C)CCO`, the Potency result was “inactive”.
On the same count and under the same terms, for `Clc1nc2ccccc2nc1Cl` the value was “inactive”; for `C1=COCCC1`, “inactive”; for `O=C(Cl)c1ccc(F)c(Cl)c1`, “inactive”.
The same measure, in the same setting: to `COc1cc(CNC(=O)CCCC/C=C/C(C)C)ccc1O` belongs “inactive”; to `OCCCO`, “inactive”; to `CCC(C)CCCC(C)(C)O` (stereo not given), “inactive”.
`COc1ccc(CN(CCN(C)C)c2ncccn2)cc1`: the Potency entry is “inactive”.
On the same count and under the same terms, for `Cc1cc(C)n(CO)n1` the value was “inactive”.
Same read-out and setting: for `C/C(=C(\CCO)SS/C(CCO)=C(\C)N(C=O)Cc1cnc(C)nc1N)N(C=O)Cc1cnc(C)nc1N` the value was “inactive”.
In the case of `CC1=CC(=C(c2ccc(N)cc2)c2ccc(N)cc2)C=CC1=N`, the activity change, negative = inhibition was -5.88% [at 6.97 µM] (inactive).
Regarding `CCC(CC)C(=O)O`, the Potency entry is “inactive”.
Regarding `O=C(O)CNc1ccccc1`, the Potency result is “inactive”.
On to `CC(C)(C)c1cc(C=O)cc(C(C)(C)C)c1O`, for which the Potency entry is “inactive”.
On the same count and under the same terms, for `N#C[C@@H]1CC(F)(F)CN1C(=O)CNC1CC2CCC(C1)N2c1ncccn1` (stereo not given in full) the value was “inactive”; for `CCOCCn1c(N2CCCN(C)CC2)nc2ccccc21`, 7.56 µM (active).
On the same count and under the same terms, to `CC(C)(Cc1c[nH]c2ccccc12)NCC(O)COc1ccccc1C#N` (stereo not given) belongs 8.49 µM (active); to `CCCCCCCCC(=O)OCC(C)OC(=O)CCCCCCCC` (stereo not given), “inactive”; to `CCCCOC(=O)CC#N`, “inactive”.
Still for that read-out and setting: for `C=CC(=O)OCCCCCCCCCC` the value was “inactive”; for `CCCCCCCCOCCCN`, 43.6 µM (active).
For the molecule `CC1(COc2ccc(CC3SC(=O)NC3=O)cc2)CCCCC1` (stereo not given), the Potency result was “inactive”.
With `CCC(=O)O[C@@H]1C[C@H]2CC[C@]1(C)C2(C)C`, the Potency result is “inactive”.
Regarding `O=C(O)CCc1nc2ccccc2[nH]1`, the Potency entry was “inactive”.
The same measure, in the same setting: for `Cc1cc(N)n(-c2ccccc2)n1` the value was “inactive”; for `O=C(O)COCC(=O)O`, “inactive”.
Same read-out and setting: to `Oc1ccc(CCNCCCCCCNCCc2ccccc2)cc1O` belongs “inactive”; to `CC(C)CCCCCCCOC(=O)c1ccc(C(=O)OCCCCCCCC(C)C)c(C(=O)OCCCCCCCC(C)C)c1`, “inactive”.
Take `c1ccc(CCNc2nc(-c3ccccc3)cs2)cc1`: the Potency result is “inactive”.
Still for that read-out and setting: to `O=C1c2ccccc2C(=O)C1c1ccc2cc(S(=O)(=O)O)cc(S(=O)(=O)O)c2n1` belongs “inactive”; to `CC(C)CC(C)(C)C`, “inactive”.
On to `CC(=O)c1cccnc1`, for which the Potency entry was “inactive”.
On the same count and under the same terms, for `O=C(O)c1cc(C(=O)O)c(C(=O)O)cc1C(=O)O` the value was “inactive”.
In the case of `CCCCCCC/C=C/C=O`, the Potency result was “inactive”.
`[O-][n+]1ccc(Cl)cc1`: the Potency entry was “inactive”.
Same read-out and setting: for `CCCC(=O)OCCC(C)C` the value was “inactive”.
On to `O=C1c2ccccc2C(=O)C1c1ccc2ccccc2n1`, for which the Potency result was “inactive”.
With `CC(CC(C#N)(c1ccccc1)C(C)C)N(C)C` (stereo not given), the Potency entry is “inactive”.
